Results as given in PubChem BioAssay (NCATS).
Records with an inconclusive call do not appear. Unmarked numbers belong to inactive results. Activity calls are given as the source filed them. The call rests on the fitted dose curve; in most records, active means well fitted inhibition curve with a large enough effect; inconclusive means small, poorly fitted or top-dose-only effect; inactive means flat fitted curve, though single readings scatter.

Tests used:
Assay in all cases: Cytotoxic Profiling of Annotated Libraries Using Quantitative High-Throughput Screening (AID 1296008); further: nearly all actives have a fitted effect of over 60% in size
Settings in all cases: Five cell lines viability, CellTiter-Glo ATP luminescence, 48-72 h; max response: active compounds read low
[1] = test system: HEK293
Method in brief: (§1)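 Cells exposed to compounds for 48 or 72 hr at 37 degrees Celsius. Viability read as ATP-coupled luminescence with CellTiter-Glo after 10 min at room temperature.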

[2] = test system: HaCat
Method in brief: as §1

[3] = test system: KB-3-1
Method in brief: as §1

[4] = test system: NIH3T3
Method in brief: as §1
On the % scale 0 is the no-effect control and ±100 the full control effect; potency means the concentration at half of the fitted maximal effect.

C[C@H](O)[C@H](O)/C=C/c1cccc(O)c1CO
max response [1]: -4.7%
max response [2]: -3.13%
max response [3]: 8.41%
max response [4]: -3.03%

NCc1c[nH]c(=S)n1[C@@H]1CCc2c(F)cc(F)cc2C1
max response [1]: -9.28%
max response [2]: 3.97%
max response [3]: -4.38%
max response [4]: -1.29%

O=C(O)c1cccc(S(=O)(=O)N2CCc3ccccc3C2)c1
max response [1]: -4.38%
max response [2]: -24.7%
max response [3]: 0.457%
max response [4]: -16.4%

C/C=C/C=C/[C@@H]1O[C@](O)([C@H](CC)C(=O)NC/C=C/C=C(\C)[C@@H](OC)[C@@H](C)C2OC(/C=C/C=C/C=C(\C)C(=O)c3c(O)cc[nH]c3=O)[C@H](O)[C@@H]2O)[C@H](O)[C@H](O)C1(C)C (stereo partly drawn)
max response [1]: 1.43%
max response [2]: -11.5%
max response [3]: 2.01%
max response [4]: -4.29%

CCN1CCN(Cc2ccc(NC(=O)c3ccc(C)c(NC(=O)c4cncc(-c5cccs5)c4)c3)cc2C(F)(F)F)CC1
Potency [1]: 1.3 µM (active)
Potency [2]: 0.92 µM (active)
Potency [3]: 14.6 µM (active)
Potency [4]: 1.16 µM (active)

O=C(O[C@H]1[C@@H]2C[C@@H]3OC[C@](O)([C@@H]1Cl)[C@H]2C(O[C@@H]1O[C@H](CO)[C@@H](O)[C@H](O)[C@H]1O)O3)c1ccc(O)c(O)c1 (stereo partly drawn)
max response [1]: -2.09%
max response [2]: -10.7%
max response [3]: 6.86%
max response [4]: 3.52%

CC1(C)C2CC=C(COC3OC(COC4OCC(O)(CO)C4O)C(O)C(O)C3O)C1C2 (stereo not drawn)
max response [1]: -3.04%
max response [2]: 3.64%
max response [3]: 4.52%
max response [4]: 3.88%
